High-throughput results from PubChem.
In the library only some 19% were active in any assay of this set; here they are far more common.
HT1080-NT tox – kills 2HG-producing HT-1080-NT fibrosarcoma cells; AID 686970; Potency, µM (highest dose often 46.1 µM), hits mostly cytotoxic; HT-1080-NT fibrosarcoma viability, CellTiter-Glo ATP luminescence, 48 h; 1.6% of 360,000 active;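 also: NT is the 2HG producing partner of a matched IDH1 knockdown line; nearly all actives have a fitted effect of over 55% in size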
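Toxicity toward the 2HG-producing NT line was scored as %Activity, normalised to DMSO and no-cell wells, from CellTiter-Glo luminescence after 48 hours' treatment.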
KB-V1 cytotox – kills drug-selected multidrug resistant KB-V1 cells; 3.4% of 400,000 active; Potency, µM (highest dose often 46.1 µM), hits mostly cytotoxic; KB-V1 MDR cells viability, CellTiter-Glo, 72 h; AID 1347076; also: nearly all actives have a fitted effect of over 60% in size
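Cytotoxicity toward P-gp-expressing KB-V1 cells was determined as loss of CellTiter-Glo luminescence after 72 h at 37 degrees C. Compounds were tested in quantitative HTS format across a concentration range, with curves fitted to normalized data.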
TDP1 cell CPT – growth inhibition of DT40 Tdp1-/-;hTDP1 cells with camptothecin (screen for TDP1 inhibitors); chicken DT40 Tdp1-/-;hTDP1 cells + 20 nM CPT, ATP luminescence, 48 h; Potency, µM (titrated, usually from 46.2 µM), hits mostly inhibitors; 12% of 420,000 active; also: nearly all actives have a fitted effect of over 55% in size
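Chicken DT40 Tdp1-/- cells complemented with human TDP1, 400 cells/well, exposed to compounds plus 20 nM camptothecin for at least 48 h at 37 C; viability read as ATP content by CellTiter-Glo luminescence.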
DT40 TDP1 no CPT – qHTS for Inhibitors of human tyrosyl-DNA phosphodiesterase 1 (TDP1): qHTS in cells in absence of CPT; DT40 Tdp1-/- hTDP1 cells, no CPT, ATP luminescence, 48 h; Potency, µM (highest dose often 46.2 µM), actives largely listed as inhibitors; 15% of 420,000 active; AID 686978, 2013; also: nearly all actives have a fitted effect of over 55% in size
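Cells were dispensed at 400 per well, compounds added by pin tool, plates incubated ≥48 hr at 37 °C, then CellTiter-Glo added for 30 min at room temperature before luminescence reading. Line: DT40 Tdp1-/- complemented with hTDP1; camptothecin omitted.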
HT1080 IDH1KD tx – HT-1080 IDH1 knockdown cell toxicity (counter line) | Potency, µM (titrated, usually from 46.1 µM), most hits filed as cytotoxic | AID 686971 | HT-1080 IDH1 knockdown viability, ATP luminescence, 48 h | 2% of 360,000 active
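Viability of IDH1-knockdown HT-1080 fibrosarcoma cells was assessed by CellTiter-Glo after 48 h at 37 °C with titrated compound; concentration-effect curves were classified by fit quality and response size.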
KB-3-1 tox – KB-3-1 parental cell cytotoxicity; KB-3-1 viability, CellTiter-Glo ATP luminescence, 72 h; Potency, µM (titrated, usually from 46.1 µM), usual class: cytotoxic; 1.4% of 400,000 active; AID 1347075; also: nearly all actives have a fitted effect of over 60% in size
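Luminescent ATP read-out (CellTiter-Glo) measures survival of drug-naive KB-3-1 cells after 72 h compound exposure at 37 °C. Titration series was screened from lowest to highest concentration, with DMSO vehicle plates as background controls.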
Hits are given with their value; – = inactive; ? = inconclusive; · = no result shown; ! = a repeat was not active; [ ] = remark or other dose. Calls follow the shape of the dose curve; as a rule, active = well fitted curve in the direction sought with a large enough effect; inconclusive = small, poorly fitted or top-dose-only effect, or another doubt; inactive = no such curve, though single readings can be large; an effect the other way counts as inactive or inconclusive.

SMILES	HT1080-NT tox	KB-V1 cytotox	TDP1 cell CPT	DT40 TDP1 no CPT	HT1080 IDH1KD tx	KB-3-1 tox
COc1ccc(CCC(=O)NC2CCC(C)CC2)cc1 (centres undefined)	–	–	–	–	–	–
CCN(C(=O)CSc1nccn1C)c1cccc2ccccc12	–	–	21µM	10µM	–	–
O=C(COc1ccc(CNC[C@H]2O[C@@H](n3ccc(=O)[nH]c3=O)[C@H](O)[C@@H]2O)cc1)Nc1nccs1	–	–	–	–	?	–
Cc1ccc(-n2c(=O)c3c(cnn3C)n(Cc3ccccc3F)c2=O)cc1	·	–	18µM	–	·	–
Cc1ccc(CC#N)c(-c2c(CC#N)ccc(C)c2C)c1C	–	?	?	23µM	–	–
CC(=C\c1ccco1)/C=C(\C#N)C(=O)NCCc1c[nH]c2ccccc12	–	23µM	–	?	–	–
COc1ccc2c(c1)Cc1sc(NC(=O)c3ccccc3)nc1-2	–	–	?	?	–	–
C[C@H](NC(=O)c1[nH]cnc1C(=O)Nc1ccc(CNC(=O)OC(C)(C)C)cc1)C(=O)OCc1ccccc1	?	?	?	18µM	?	?
CC(=O)NCCNc1nc2cc(-c3ccccc3CO)sc2c(=O)n1C	–	–	–	–	–	–
COc1ccc(/C=N/NC(=O)CCn2nc(C)cc2C)cc1	–	–	–	–	–	?
CC1CN(C(=O)CCC(=O)NCc2cccs2)c2ccccc2O1 (centres undefined)	·	–	–	–	·	–
O=C(CSc1nc(-c2ccco2)cc(C(F)(F)F)n1)NC1CCCC1	–	–	20.6µM	?	–	–
CCCN1C(=O)C2(c3ccccc31)c1c(oc3ccc(C)cc3c1=O)C(=O)N2CCOC (centres undefined)	·	–	?	?	·	–
C=CCc1c(C)nc(SC)nc1Nc1ccc(C(=O)O)cc1	–	20.6µM	–	–	?	?
CCc1ccc(NC(=O)c2cc3c([nH]c2=O)CC(C)(C)CC3=O)cc1	·	–	–	–	·	–
COc1ccc(N2CCN(C(=O)c3nn(C)c4c3CS(=O)(=O)c3ccccc3-4)CC2)cc1	–	–	23.1µM!	?	–	–
COc1ccc(NC(=O)C23CC4CC(C2)CC(c2ccc(C)cc2)(C4)C3)cc1	–	?	29µM	23µM	–	–
O=C(c1ccccc1F)N1CCN(S(=O)(=O)c2ccc3c(c2)OCCO3)CC1	–	–	12µM	?	–	–
CCOC(=O)c1ccc(NC(=S)NCCC2=CCCCC2)cc1	–	?	29µM	21µM	–	–
O=C(c1cc(COc2ccc3ncccc3c2)on1)N1CCCCCC1	3.7µM	–	4.1µM	2.6µM	?	?
CCOC(=O)c1c(C)[nH]c(C2=NNC(=Nc3ccc(OCC)cc3)SC2)c1C	–	–	16.4µM	16.4µM	–	?
CSCCC(c1nnnn1-c1c(C)cccc1C)N1CCN(C/C=C/c2ccccc2)CC1 (centres undefined)	?	?	?	18µM	?	?
Cc1ccc2nc(-c3cccc(NC(=O)c4cccc5ccccc45)c3)oc2c1	·	–	?	?	·	–
O=C(CN1CCN(C(=O)c2ccco2)CC1)Nc1ccc(F)cc1F	–	–	–	–	–	–
COc1ccc(C(C)=O)cc1CSc1nc2cc(C(=O)O)ccc2c(=O)n1Cc1ccccc1	–	?	–	?	–	–
SMILES	HT1080-NT tox	KB-V1 cytotox	TDP1 cell CPT	DT40 TDP1 no CPT	HT1080 IDH1KD tx	KB-3-1 tox
CC(=O)c1c(N2CCN(Cc3ccccc3)CC2)[nH]c(-c2ccccc2)nc1=S	–	?	?	?	–	–
COc1cc(OC)nc(Nc2nc(C(N)Cc3ccccc3)cs2)n1 (centres undefined)	?	?	?	18µM	?	?
CCOC(=O)C1(Cc2cccc(F)c2)CCN(Cc2ccon2)CC1	–	–	–	?	–	–
COc1cccc(OCCCn2c(-c3ccc(Cl)cc3)nc3ccccc3c2=O)c1	·	–	–	–	·	–
CC(C)(C)N=C1NN=C(c2ccc(Cl)cc2)CS1	–	–	?	18µM	–	?
COc1cccc(CN2CCC(n3cc(C(=O)NC4CCCC4)nn3)CC2)c1O	·	·	–[9.04 µM]	–	·	·
CCCNC(=O)c1cc(C2CCCCN2C(=O)c2ccc3c(c2)CCO3)on1 (centres undefined)	–	–	–	–	–	–
COCCc1ccc(OC2(C)CCN(Cc3cccc(OC)c3OC)C2)cc1 (centres undefined)	–	–	?	–	–	–
Cc1cc(C)c2nc(NNC(=O)c3ccc(S(=O)(=O)N4CCCC(C)C4)cc3)sc2c1 (centres undefined)	?	–	2.91µM	4.11µM	?	4.11µM
O=C(NC(C(=O)c1ccccc1)c1ccccc1)c1ccccc1 (centres undefined)	–	–	–	?	–	?
COc1ccc(CNCc2cn(-c3cccc(F)c3)nc2-c2ccc(C)o2)cc1	–	–	?	16µM	?	–
